Records with an inconclusive call do not appear. Active and inactive are the calls of the source. Unless noted, calls follow the shape of the dose curve; as a rule, active = well fitted cell-killing curve with a large enough effect; inconclusive = small, poorly fitted or top-dose-only effect, or effect the other way; inactive = no such curve, though single readings can be large or run the other way.
What was measured:
[1] = Quantitative High-Throughput drug screen in 47 multiple myeloma cell lines against the NCATS MIPE library collection: KMS34_JCRB cell viability assay (AID 1918985); also: nearly all actives have a fitted effect of over 40% in size
Summary of the method: (§1)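 Inhibition of viability over 48 h was scored by ATP content (CellTiter-Glo) in 500-cell wells. Zero and full viability were defined by media-only and DMSO-only wells.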

[2] = Quantitative High-Throughput drug screen in 47 multiple myeloma cell lines against the NCATS MIPE library collection: OCIMY7_PLB cell viability assay (AID 1918987); also: nearly all actives have a fitted effect of over 65% in size
Summary of the method: as §1

[3] = Quantitative High-Throughput drug screen in 47 multiple myeloma cell lines against the NCATS MIPE library collection: OCIMY5_PLB cell viability assay (AID 1918988); also: nearly all actives have a fitted effect of over 65% in size
Summary of the method: as §1

[4] = Quantitative High-Throughput drug screen in 47 multiple myeloma cell lines against the NCATS MIPE library collection: OPM1_PLB cell viability assay (AID 1918989); also: nearly all actives have a fitted effect of over 40% in size
Summary of the method: as §1

[5] = Quantitative High-Throughput drug screen in 47 multiple myeloma cell lines against the NCATS MIPE library collection: SKMM1_PLB cell viability assay (AID 1919863); settings: SKMM1 myeloma viability, CellTiter-Glo ATP, 48 h; viability: stronger effect = lower value; also: nearly all actives have a fitted effect of over 35% in size
Summary of the method: as §1

[6] = Quantitative High-Throughput drug screen in 47 multiple myeloma cell lines against the NCATS MIPE library collection: XG6_PLB cell viability assay (AID 1919865); also: nearly all actives have a fitted effect of over 40% in size
Summary of the method: as §1

[7] = Quantitative High-Throughput drug screen in 47 multiple myeloma cell lines against the NCATS MIPE library collection: XG1_PLB cell viability assay (AID 1919866); also: nearly all actives have a fitted effect of over 35% in size
Summary of the method: as §1

[8] = Quantitative High-Throughput drug screen in 47 multiple myeloma cell lines against the NCATS MIPE library collection: VP6_DJ cell viability assay (AID 1919867); also: nearly all actives have a fitted effect of over 40% in size
Summary of the method: as §1

[9] = Quantitative High-Throughput drug screen in 47 multiple myeloma cell lines against the NCATS MIPE library collection: UTMC2_PLB cell viability assay (AID 1919868); settings: CellTiter-Glo ATP luminescence, 48 h; viability (% of DMSO control): at 45.8 µM (top of the series) unless noted; also: nearly all actives have a fitted effect of over 55% in size
Summary of the method: as §1

[10] = Quantitative High-Throughput drug screen in 47 multiple myeloma cell lines against the NCATS MIPE library collection: PE2_PLB cell viability assay (AID 1919869); also: nearly all actives have a fitted effect of over 35% in size
Summary of the method: as §1

[11] = Quantitative High-Throughput drug screen in 47 multiple myeloma cell lines against the NCATS MIPE library collection: RPMI8226_ATCC cell viability assay (AID 1919871); also: nearly all actives have a fitted effect of over 30% in size
Summary of the method: as §1

[12] = Quantitative High-Throughput drug screen in 47 multiple myeloma cell lines against the NCATS MIPE library collection: OPM2_DSMZ cell viability assay (AID 1919872); also: nearly all actives have a fitted effect of over 30% in size
Summary of the method: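 CellTiter-Glo luminescence (ATP) after 48 h compound exposure, 37C/5% CO2; 500 cells/well; MIPE 4.0 approved/investigational drugs pinned in; DMSO = 100%, media only = 0% viability.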

[13] = Quantitative High-Throughput drug screen in 47 multiple myeloma cell lines against the NCATS MIPE library collection: KMS11_JCRBsus cell viability assay (AID 1919873); also: nearly all actives have a fitted effect of over 50% in size
Summary of the method: as §1

[14] = Quantitative High-Throughput drug screen in 47 multiple myeloma cell lines against the NCATS MIPE library collection: KMS28BM_JCRB cell viability assay (AID 1919874); also: nearly all actives have a fitted effect of over 35% in size
Summary of the method: as §1

[15] = qHTS drug screen for cell cycle checkpoint inhibitors in PARPi-resistant BRCA-mutant ovarian cancer cell lines. (AID 1963452; calls by dose curve); settings: PEO1/OlaR viability, CellTiter-Glo luminescence, 96 h; for Z-AUC: stronger effect = lower value
Summary of the method: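 PEO1, PEO4 and PEO1/OlaR ovarian cancer cells, 600 per well, exposed 96 h at 37C to a dilution series. Viability read by CellTiter-Glo luminescence, normalized to DMSO and empty wells; activity summarized as Z-AUC.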

[16] = Quantitative High-Throughput drug screen in 47 multiple myeloma cell lines against the NCATS MIPE library collection: U266_ATCC cell viability assay (AID 1919864); also: nearly all actives have a fitted effect of over 35% in size
Summary of the method: as §1

[17] = Quantitative High-Throughput drug screen in 47 multiple myeloma cell lines against the NCATS MIPE library collection: PCM6_Riken cell viability assay (AID 1919870); also: nearly all actives have a fitted effect of over 30% in size
Summary of the method: as §1

[18] = qHTS for identification of novel therapeutic agents for treatment of microphthalmiaassociated transcription factor (MiT) renal cell carcinoma (RCC) (AID 1963991; calls by dose curve;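 as to z-score: curves scaled with 100% = DMSO viability and 0% = empty wells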); settings: CellTiter-Glo, 48 h; for Potency: active = Z-AUC below -0.8 in all three lines; for z-score: stronger effect = lower value
Summary of the method: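 UOK109/UOK124/UOK145 (TFE3 fusions, three partners); 500 cells/well; MIPE v4.0, 1912 cpds, 11 conc.; 48 h, 37 C; CellTiter-Glo, 15 min RT; lum. Norm.: DMSO 100%, empty 0%.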

[19] = measured here: PEO1 parental Z-AUC
[20] = TFE3-RCC UOK109 viability, measured here: UOK109 Z-AUC
[21] = TFE3-RCC viability, measured here: UOK124 Z-AUC
[22] = TFE3-RCC viability, measured here: UOK145 Z-AUC
Potency is read from the fitted curve at half-maximal effect.

C=CC(=O)Nc1cccc(Oc2nc(Nc3ccc(N4CCN(C)CC4)cc3)ncc2Cl)c1
inactive: Z-AUC [15] -0.847
active: Potency [1] 9350 nM | Potency [2] 209 nM | Potency [3] 3320 nM | Potency [4] 1050 nM | Potency [5] 18700 nM | Potency [6] 1180 nM | Potency [7] 13200 nM | Potency [8] 5900 nM | Potency [9] 6620 nM | Potency [10] 5900 nM | Potency [11] 14800 nM | Potency [12] 11800 nM | Potency [13] 1050 nM | Potency [14] 14800 nM
-0.559: Z-AUC [15, 19]
-0.604: Z-AUC ([15]; measured here: PEO4 Z-AUC)

CN1CC[C@@H](c2c(O)cc(O)c3c(=O)cc(-c4ccccc4Cl)oc23)[C@@H](O)C1
-1.36: Z-AUC [15, 19]
-1.53: z-score [18, 21]
active: Potency [1] 74.3 nM | Potency [2] 29.6 nM | Potency [3] 66.2 nM | Potency [4] 83.3 nM | Potency [5] 187 nM | Potency [16] 166 nM | Potency [8] 52.6 nM | Potency [9] 83.3 nM | Potency [10] 66.2 nM | Potency [17] 83.3 nM | Potency [11] 235 nM | Potency [12] 118 nM | Potency [13] 66.2 nM | Potency [14] 93.5 nM | Potency ([18]; TFE3-RCC UOK109 viability) 118 nM
-1.16: Z-AUC ([15]; measured here: PEO4 Z-AUC)
-2.13: z-score [18, 22]
inactive: Z-AUC [15] -0.536
-2.54: z-score [18, 20]

CC1(C)OC2=C(C(=O)c3ccccc3C2=O)[C@H](NCc2ccccc2)[C@H]1O
active: Potency [1] 4180 nM | Potency [2] 1320 nM | Potency [3] 3320 nM | Potency [5] 7430 nM | Potency [6] 935 nM | Potency [7] 1480 nM | Potency [8] 3320 nM | Potency [9] 2350 nM | Potency [10] 3320 nM | Potency [11] 8330 nM | Potency [12] 8330 nM | Potency [13] 3720 nM | Potency [14] 2960 nM

COc1cccc2nc(-c3cccs3)nc(NN3C(=O)C=C(C)C3=O)c12
active: Potency [1] 29.6 nM | Potency [2] 26.4 nM | Potency [3] 41.8 nM | Potency [4] 83.3 nM | Potency [5] 1050 nM | Potency [7] 26.4 nM | Potency [8] 37.2 nM | Potency [10] 418 nM | Potency [17] 41.8 nM | Potency [11] 2090 nM | Potency [12] 1480 nM | Potency [13] 8.3 nM | Potency [14] 33.2 nM | Potency [15] 4360 nM
-1.8: Z-AUC [15, 19]
-2.06: Z-AUC ([15]; measured here: PEO4 Z-AUC)

Cc1c(CN2CCN(S(C)(=O)=O)CC2)sc2c(N3CCOCC3)nc(-c3cnc(N)nc3)nc12
0.564: Z-AUC [15, 19]
active: Potency [1] 37.2 nM | Potency [2] 132 nM | Potency [3] 52.6 nM | Potency [5] 83.3 nM | Potency [16] 118 nM | Potency [6] 66.2 nM | Potency [7] 46.9 nM | Potency [8] 23.5 nM | Potency [9] 26.4 nM | Potency [10] 37.2 nM | Potency [17] 418 nM | Potency [11] 16.6 nM | Potency [12] 105 nM | Potency [14] 13.2 nM | Potency ([18]; TFE3-RCC UOK109 viability) 83.3 nM
-2.46: z-score [18, 22]
inactive: Z-AUC [15] 0.0284
-2.43: z-score [18, 21]
-2.2: z-score [18, 20]
0.402: Z-AUC ([15]; measured here: PEO4 Z-AUC)

CC(NCc1ccc2c(c1)nc(NC(=O)c1ccc(-c3cn[nH]c3)s1)n2CC(C)(C)O)C(C)(C)C (configuration not stated)
active: Potency [1] 372 nM | Potency [2] 148 nM | Potency [3] 235 nM | Potency [5] 743 nM | Potency [16] 332 nM | Potency [6] 235 nM | Potency [7] 372 nM | Potency [8] 187 nM | Potency [9] 105 nM | Potency [10] 296 nM | Potency [17] 105 nM | Potency [11] 743 nM | Potency [12] 1050 nM | Potency [13] 209 nM | Potency [14] 332 nM

Cn1c(=O)n(-c2ccc(C(C)(C)C#N)cc2)c2c3cc(-c4cnc5ccccc5c4)ccc3ncc21
active: Potency [1] 13.2 nM | Potency [2] 1480 nM | Potency [3] 743 nM | Potency [5] 33.2 nM | Potency [16] 4180 nM | Potency [9] 9.3 nM | Potency [11] 10.5 nM | Potency [14] 20.9 nM | Potency [15] 2 nM
-1.42: Z-AUC [15, 19]
-1.44: Z-AUC ([15]; measured here: PEO4 Z-AUC)

CC(C)c1cnn2c(NCc3ccccc3)cc(N[C@@H](CO)[C@H](O)CO)nc12
active: Potency [1] 662 nM | Potency [2] 235 nM | Potency [3] 235 nM | Potency [5] 372 nM | Potency [16] 296 nM | Potency [6] 235 nM | Potency [7] 264 nM | Potency [8] 187 nM | Potency [9] 209 nM | Potency [10] 235 nM | Potency [11] 332 nM | Potency [12] 332 nM | Potency [13] 148 nM | Potency [14] 296 nM | Potency ([18]; TFE3-RCC UOK109 viability) 372 nM
-0.933: z-score [18, 21]
-1.84: z-score [18, 22]
-1.04: z-score [18, 20]

CC1(C)CCC(c2ccc(Cl)cc2)=C(CN2CCN(c3ccc(C(=O)NS(=O)(=O)c4ccc(N[C@H](CCN5CCOCC5)CSc5ccccc5)c(S(=O)(=O)C(F)(F)F)c4)cc3)CC2)C1
-1.15: Z-AUC ([15]; measured here: PEO4 Z-AUC)
active: Potency [1] 9350 nM | Potency [2] 1 nM | Potency [3] 37.2 nM | Potency [4] 5260 nM | Potency [16] 14800 nM | Potency [6] 11800 nM | Potency [7] 16600 nM | Potency [8] 372 nM | Potency [9] 93.5 nM | Potency [10] 2640 nM | Potency [17] 26.4 nM | Potency [11] 2960 nM | Potency [12] 18700 nM | Potency [14] 332 nM
-0.554: Z-AUC [15, 19]
inactive: Z-AUC [15] -0.481

CC[C@H](CO)Nc1nc(NCc2ccccc2)c2ncn(C(C)C)c2n1
1.03: Z-AUC [15, 19]
inactive: Z-AUC [15] 0.956
active: Potency [1] 26400 nM | Potency [2] 16600 nM | Potency [3] 18700 nM | Potency [4] 23500 nM | Potency [7] 16600 nM | Potency [8] 18700 nM | Potency [9] 23500 nM | Potency [10] 14800 nM | Potency [17] 9350 nM | Potency [13] 20900 nM
1.29: Z-AUC ([15]; measured here: PEO4 Z-AUC)

— PubChem BioAssay (NCATS)
